Compounds with a hit are over-represented: about 1.4% of the library has one in this group of screens.
CCHF vOTU inh – CCHFV vOTU protease inhibition | AID 651958 | Pep-AMC fluorescence | hit rate 0.55% among 370,000 | inhibition, % at 11.5 µM; in the data active = inhibition above about 30%
3CLpro inhibitor – SARS-CoV 3CLpro protease inhibition | inhibition, % at 6 µM | recombinant SARS-CoV 3CLpro, quenched FRET peptide cleavage | P0C6X7 | AID 1706 | hit rate 0.14% among 290,000; in the data active = inhibition above about 12%
MazEF act – activators of E. coli MazEF toxin-antitoxin RNase | FAM/BHQ RNA-DNA oligo cleavage fluorescence, 5 h | activation, % at 20 µM | hit rate 0.32% among 350,000; in the data active = activation above about 50%
Target sequence (P0AE70 whole entry, looked up): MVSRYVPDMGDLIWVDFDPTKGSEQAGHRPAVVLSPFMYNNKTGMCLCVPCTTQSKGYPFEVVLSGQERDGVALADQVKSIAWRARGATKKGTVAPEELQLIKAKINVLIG
BJeLR viability – kills HRASV12-expressing BJeLR cells | BJeLR (HRASV12) viability, CellTiter-Glo ATP luminescence, 48 h | inhibition, % (test concentration not listed) | hit rate 0.17% among 300,000; in the data active = inhibition above about 50%
VHR inh abs – inhibitors of human VHR1 phosphatase (DUSP3) | P51452 | recombinant VHR phosphatase, pNPP absorbance | inhibition, % at 13.3 µM | hit rate 0.52% among 290,000 | AID 1654; in the data active = inhibition above about 50%
Target sequence (P51452 whole entry, looked up): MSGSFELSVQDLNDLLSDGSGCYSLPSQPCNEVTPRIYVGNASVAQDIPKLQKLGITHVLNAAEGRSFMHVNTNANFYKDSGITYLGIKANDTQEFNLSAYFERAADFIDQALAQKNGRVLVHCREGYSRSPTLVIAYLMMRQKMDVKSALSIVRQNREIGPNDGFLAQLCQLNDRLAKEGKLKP
A number is an active result; 0 = inactive; - = no result given; + = active, no number; ! = not active in a repeat.

SMILES	CCHF vOTU inh	3CLpro inhibitor	MazEF act	BJeLR viability	VHR inh abs
O=Cc1c(C(=O)O)n(Cc2ccc(Cl)cc2)c2ccccc12	0	0	0	0	0
O=C(O)c1ccc(Nc2ccc([N+](=O)[O-])c3nonc23)cc1	0	0	0	0	0
C/C(=N\NC(=O)c1ccccc1NC(=O)c1ccc(Cl)cc1)c1ccncc1	0	0	0	132	0
Nc1nc(F)nc2c1ncn2[C@@H]1O[C@H](CO)[C@@H](O)[C@H]1O	0	-	0	97	-
CCCc1[nH]n(-c2nc3ccccc3s2)c(=O)c1C=NCCCOC	0	0	0	0	0
COC(=O)N1CCC[C@H]1c1cccc2[nH]cc(C)c12	0	-	-	-	-
CCCN1CCC2(CC1)NC(C(=O)O)Cc1c2[nH]c2ccccc12 (stereo not drawn)	-	0	0	0	0
Cc1[nH]c(C)c(S(=O)(=O)N2CCCCC2C)c1C(=O)N1CCCC1 (stereo not drawn)	0	0	0	0	56
N=c1c2c(-c3ccccc3)c(-c3ccccc3)n(Cc3ccccc3)c2ncn1C1CCOCC1	0	-	-	-	-
COc1ccc2c(C)cc(SCC(=O)Nc3cc(C(N)=O)cc(C(N)=O)c3)nc2c1	0	0	104	0	0
CC(C)COC(=O)n1ccc(C(=O)N2CCCCC2)n1	0	0	0	0	51
COc1cc(/C=N/NC(=O)c2ccc3c(c2)OCO3)ccc1O	0	0	0	0	0
O=c1c(C(c2ccc(F)cc2)c2c(O)nc3n(c2=O)CCS3)c(O)nc2n1CCS2	0	0	289	0	0
NC(=O)c1ccc(NCCc2ccccc2)c([N+](=O)[O-])c1	0	0	0	0	0
CCN1CCN(C(c2ccccc2)c2nnnn2Cc2ccc3c(c2)OCO3)CC1 (stereo not drawn)	0	0	0	0	52
COc1cc(OC)cc(C(=O)N2CCN(C(=O)c3cccs3)CC2)c1	0	0	0	0	58
CCCC/C=C1/[C@@H](c2ccc(Cl)cc2)N(Cc2ccc3c(c2)OCO3)C2=N[C@@H](c3ccccc3)CC(=O)N21	0	-	-	-	-
CC(=O)N1CCc2cc(S(=O)(=O)NCCC(=O)N(C)Cc3ccccc3F)ccc21	0	-	-	-	-
O=C(NC(Cc1ccccc1)c1ccc2c(c1)OCCCO2)c1ccccc1F (stereo not drawn)	0	0	0	0	52
O=C(NCC(c1cccs1)N1CCOCC1)c1ccccc1NS(=O)(=O)c1ccc(Cl)c([N+](=O)[O-])c1 (stereo not drawn)	0	0	0	0	0
O=C(ONc1ccc(N=NC(=O)c2ccccc2O)cc1)c1ccccc1	0	0	0	0	52
O=C1OCC2OC(O)C(O)C(O)C2OC(=O)c2cc(O)c(O)c(O)c2-c2c(O)c(O)c3oc(=O)c4c(c(O)c(O)c5oc(=O)c2c3c54)-c2c1cc(O)c(O)c2O (stereo not drawn)	-	-	-	-	121
Cc1ccc2c(c1)CC1(CN2C)C(=O)NC(=O)N(c2ccc(C)c(C)c2)C1=O (stereo not drawn)	0	0	0	0	50
COc1ccc(-n2c(SCC(=O)Nc3ccc4c(c3)OCCO4)nnc2-c2ccccc2)cc1	0	-	-	-	-
CCC1CCCCN1CCCNC(=O)c1nn(C)c2c1CS(=O)(=O)c1ccccc1-2 (stereo not drawn)	0	0	0	0	0
SMILES	CCHF vOTU inh	3CLpro inhibitor	MazEF act	BJeLR viability	VHR inh abs
COC(=O)[C@]12C[C@H](CC(=O)NCCCN3CCCC3=O)C(=O)N(Cc3ccc4c(c3)OCO4)C1=C[C@H](C(C)C)O[C@@H]2C1CC1	0	-	-	-	-
COc1cc2c(cc1OC)C1=CC(=O)C(=O)N1C(C)(C)C2	0	0	55	0	0
O=S1(=O)c2ccc(N3CCSCC3)cc2Oc2ccccc2CN1Cc1cn(Cc2ccccc2C(F)(F)F)nn1	0	-	-	-	-
O=C(CC1C(=O)NCCN1C(=O)Nc1ccc(C(F)(F)F)cc1)Nc1ccc(F)cc1 (stereo not drawn)	0	0	0	0	0
O=C(CN1C(=O)CCSc2ccccc21)Nc1ccc(Cl)c(Cl)c1	0	-	-	-	-
O=C(CCc1ccccc1)N[C@H]1[C@H](OC(=O)c2cnccn2)CCC[C@@]12C(=O)N(Cc1ccccc1)c1ccccc12	0	-	-	-	-
Cc1ccc(C2(CCNCc3ccc(N(C)C)cc3)CCOC(C(C)C)C2)cc1 (stereo not drawn)	0	0	0	0	57
CCOC(=O)C1=C(O)c2ccccc2C(=O)/C1=C\c1ccc(C)cc1	-	0	151	-	0
CC(C(=O)NCc1cccnc1)c1ccc([N+](=O)[O-])cc1 (stereo not drawn)	0	0	0	0	52
Cc1ccn2c(=O)nc(SCC(=O)NCc3ccccc3)nc2c1	0	-	0	0	-
C=CCN1C(=O)[C@H](CC(=O)NCCCOCCCC)[C@@]2(C(=O)OCC)CCCC=C12	0	-	-	-	-
CC(c1cc(F)ccc1O)c1c[nH]c2ccccc12 (stereo not drawn)	0	-	-	-	-
C/C(=N\N1C(C)CCCC1C)c1ccccc1O (stereo not drawn)	0	0	0	0	53
COc1ccc(C(=O)CSc2nnc(-c3cccc(Cl)c3)n2Cc2ccco2)cc1	0	-	-	-	-
Cc1ccc(N=C2SC(C(=O)Nc3ccc(OC(F)(F)F)cc3)C(N)=C2C(=O)Nc2c(C)cc(C)cc2C)cc1 (stereo not drawn)	30	0	0	-	0
Cc1ccc[n+](-c2nc([O-])sc2C=O)c1	0	0	69	-	0
Cc1cccc(-n2nnc(C(=O)NC3CCCc4ccccc43)c2N)c1 (stereo not drawn)	0	0	0	0	52
COC(=O)c1ccc(Cn2ccc3ccc(-c4ccc5ccn(Cc6ccc(C(=O)OC)cc6)c5c4)cc32)cc1	0	-	-	-	-
CCOC(=O)/C(C#N)=N/Nc1ccccc1OC	0	0	65	0	0
O=C(O)c1ccc(N(Cc2ccccc2)S(=O)(=O)c2ccccc2)cc1	0	0	0	0	59!
Cn1c(-c2cccc(F)c2)nc2c1c(=O)[nH]c(=O)n2Cc1ccccc1	0	0	0	0	0
CCN1/C(=C/c2ccc3cc(C)ccc3[n+]2CC)Sc2ccc3sccc3c21	-	-	0	92	-
Oc1c(C=C2N=c3ccccc3=N2)sc(=S)n1-c1ccccc1	0	0	0	0	0
COC(C(=O)Nc1ccnn1C1CCN(C(=O)c2ccc(C)cc2)CC1)c1ccccc1 (stereo not drawn)	0	0	0	0	51
Cc1ccc2nc(N/C(=N/S(=O)(=O)c3ccc(F)cc3)c3ccccc3)sc2c1	0	0	0	0	0
SMILES	CCHF vOTU inh	3CLpro inhibitor	MazEF act	BJeLR viability	VHR inh abs
Cc1nc2ccccc2n1/N=C/c1ccc([N+](=O)[O-])s1	0	0	0	0	0
COc1ccc(-n2c(Cn3c(=O)sc4ccccc43)nnc2SCC(=O)N2CCCC2)cc1	0	0	0	-	50
Cc1ccc(C)c(S(=O)(=O)NC(C)C(=O)Nc2ccc(-c3nc4ccccc4s3)cc2)c1 (stereo not drawn)	0	0	52	0	0
Cc1ccc(-c2cc(-c3ccccc3)cc(-c3ccccc3)[n+]2-c2ccccc2)cc1	0	-	0	75	-
CCCCCCCCN1C(=O)[C@@H](CC(=O)N2CCCC2)C[C@@]2(C(=O)OC)C1=C[C@H](C1CCCC1)O[C@@H]2C	0	-	-	-	-
O=C(NCc1ccccc1)C1(C(=O)C2CC2)CC(c2ccccn2)=NO1 (stereo not drawn)	0	-	-	-	-
CCC(C)C(=O)Nc1nc(C)c(-c2csc(Nc3cc(OC)ccc3OC)n2)s1 (stereo not drawn)	0	0	0	0	51
CN(N=Cc1ccc([N+](=O)[O-])cc1)c1ccccn1	0	-	+	-	-
Cc1ccc(-c2cc(-c3nnc4sc(Cc5cccs5)nn34)[nH]n2)cc1	0	-	-	-	-
CC(C)c1c(C(=O)N/N=C/c2ccc3c(c2)OCO3)nnn1-c1nonc1N	0	0	0	0	0
Cc1ccc(Cl)cc1N1CCN(C(=O)C2CCCN(S(=O)(=O)c3cnc[nH]3)C2)CC1 (stereo not drawn)	0	0	0	0	0
